Tgondii IFNg – T. gondii growth inhibition under IFN-gamma. Toxoplasma gondii growth in IFN-gamma-treated host cells; stronger effect = lower value. activity change, negative = inhibition, % (concentration not given with the values). 3.8% of 69,000 active; in the data active = activity change below about -70%, passing the limit was not always enough;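 note: host cells are HeLa cells infected with Toxoplasma gondii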
* marks the source's active call; other numbers are inactive results; i = inactive; ! = a repeat was not active. This is one part of a sample in which hits are shown more often than they occur.

SMILES	Tgondii IFNg
CC(C)(C)C(=O)N1CCN(c2ccc(C(F)(F)F)cn2)CC1	-7
c1ccc2c(c1)CC(Nc1nc(C3CCCC3)nc3c1CNC3)CO2 (centres undefined)	2
CCn1ccnc1Cn1nc(C2CCNCC2)n(CC)c1=O	1
CCc1ccc(NC(=O)N2CCC3(CC2)OC(C(=O)NCC(C)C)Cn2ccnc23)cc1 (centres undefined)	60
Cc1ccc(Nc2nc(C(=O)Nc3c(C)cc(C)cc3C)nc3ccccc23)cc1	-60
COc1ccc(-c2nc(Cc3noc(-c4ccccc4F)n3)c(C)o2)cc1	-113*
Cc1ccc(Nc2nc(C(=O)Nc3ccc(F)cc3C)nc3ccccc23)cc1	59
CN1C(=O)c2cc(NC(=O)Cc3cccs3)ccc2OC[C@@H]2O[C@H](CC(=O)NCC3CCCCC3)CC[C@H]21	-11
O=C1c2ccccc2C(=O)N1CCC1=NCCc2ccccc21	6
CCOC(=O)c1nc(C)nc(Sc2ccc(Cl)cc2)c1C	11
Cc1ccc(S(=O)(=O)Nc2cncc(C(=O)Nc3ccc(Cl)cc3C)c2)c(C)c1	-13
CC(=O)Nc1nc(C)c(-c2ccc(Cl)c(S(=O)(=O)NCCO)c2)s1	-81*
O=C(c1ccsc1)N1CCC2(CC1)Nc1cccnc1NC2=NC1CCCC1	66
Cc1ccc(NC(=O)OC2CCCCC2)cc1NC(=O)OC1CCCC1	-105*
Cc1oc(-c2ccc(OC(C)C)cc2)nc1Cn1ccn2nc(-c3ccc(Cl)cc3)cc2c1=O	26
CN(C)C(=O)COCC1CC2(CCN(Cc3cnn(C)c3)CC2)CO1 (centres undefined)	-32
CC1CCN(S(=O)(=O)c2ccc3c(ccc(=O)n3CC(=O)Nc3ccc(F)c(Cl)c3)c2)CC1	-66
CCc1nc(OCC(=O)Nc2ccc(Cl)c(C(F)(F)F)c2)c2ccccc2n1	-14
Cc1cc(N2CC(c3ccccn3)C2)nc(-c2ccccc2O)n1	-14
O=C(c1ccoc1)N1CCC2(CC1)COC(COCc1ccccn1)C2 (centres undefined)	-1
COc1cc(NC(=O)c2c(O)c3cccnc3n(-c3ccccc3)c2=O)cc(OC)c1	16
Cc1ccc(-c2nc(Cn3nnc(C(=O)NCCc4ccc(Cl)cc4)c3C)c(C)o2)cc1	100
C[C@@H]1CC[C@H]2[C@@H](C)C(O)O[C@@H]3O[C@]4(C)CC[C@@H]1[C@]32OO4 (some centres undefined)	-82*
C#C[C@]1(O)CCC2C3CCC4=Cc5oncc5C[C@]4(C)C3CC[C@@]21C (some centres undefined)	-74*!
Cc1noc(C)c1C(=O)NCc1ccc(-c2csnn2)cc1	18
SMILES	Tgondii IFNg
Cc1ccc2c(c1C)-n1cccc1C1(CCN(C(=O)c3cccc(N(C)C)c3)CC1)N2	18
COc1ccc(C2(C(=O)N3CCC(n4nc(-c5ccsc5)ccc4=O)CC3)CC2)cc1	-95*
Cc1cc(C(F)(F)F)n2nc(C3CCCN(C(=O)c4cc5c(s4)CCCC5)C3)cc2n1 (centres undefined)	-104*
COc1cccc(NC(=O)c2ccc3nnc(C4CN(c5ncccn5)CCN4C)n3c2)c1 (centres undefined)	-49
COc1ccc2c(c1)OCC(Cc1ccc(OC)c(OC)c1)C2=O (centres undefined)	-3
COc1cc2c(c(OC)c1OC)-c1c(cc3c(c1OC)OCO3)C[C@H](C)[C@@H](C)C2	-8
CCOC(=O)c1cccc(NC(=O)N2CCC3(CC2)Nc2cc(OC)ccc2-n2cccc23)c1	186
COc1cccc(-c2nnc(SCC(=O)O)n2-c2cc(C)nn2C)c1	16
FC(F)(F)c1ccc(-c2nnc(-c3ccc4nccnc4c3)o2)cc1	-49
COc1ccc(Cl)cc1NC(=O)COc1nc(C)nc2ccccc12	-15
CCCNC(=O)N(C)C[C@H]1Oc2cc(C#C[C@H](C)O)ccc2S(=O)(=O)N([C@@H](C)CO)C[C@H]1C	102
COc1ccccc1NC(=O)C(=O)NCCc1sc(-c2ccc(Cl)cc2)nc1C	168
Nc1nc2ccc(-c3nc4ccccc4[nH]3)cc2s1	470
Cc1sc2nc3n(c(=O)c2c1C)C(C)(C)Cc1ccccc1-3	-1
CCc1nc(C)c(C(=O)N2C[C@@H]3[C@H](C2)[C@H]2CC[C@@H]3O2)o1	-4
Cc1noc(-c2ccnc(-n3ncc(C(=O)NCCc4c[nH]c5ccccc45)c3C)c2)n1	3
CC(=O)N1CCC2(CC1)CCN(C(=O)c1cc(C)n(C)n1)C2	-26
COc1ccc(-c2nnn(CC(=O)Nc3ccc(C)cc3)n2)cc1	-97*
CCS(=O)(=O)N1CCC[C@@H](Cn2nnc(-c3ccccn3)n2)C1	-10
O=C(NC1CCN(Cc2ccccc2)CC1)c1csc(-c2ccc(N3CCCC3)nc2)n1	-85*
Cn1cccc1C(=O)NCc1cnc2n1CCN(Cc1ccc(F)cc1)C2	-6
Cc1cc(C)cc(CSCC(=O)N2CCCC(N(C)C)CC2)c1 (centres undefined)	-7
Cc1nc(OCC(=O)Nc2cc(Cl)ccc2C)c2ccccc2n1	-8
CNC(=O)c1ccc(-c2nc(CN3CCN(S(=O)(=O)c4c(C)cc(C)cc4C)CC3)c(C)o2)cc1	-96*
Cc1ccc(C)c(C(=O)Nc2ccc(-c3nc(Cn4nc(C)cc4C)c(C)o3)cc2)c1	-75*
SMILES	Tgondii IFNg
COCCN(Cc1nccs1)C(=O)c1cc(C)nc2ccc(C)cc12	16
CC(C)NC(=O)c1cc2c(nc1N(C)C)CCN(C(=O)Nc1ccccc1)CC2	2
CN(CCc1ccccn1)C(=O)C1CNC1	-36
CCC(Oc1ccc2c(c1)CCCC2)C(=O)NCCc1cnc[nH]1 (centres undefined)	-18
CCCn1cc(S(=O)(=O)N2CCN(Cc3csc(C)n3)CC2)c(C)n1	3
O=C(NCc1cccc(Cl)c1)c1ccc2c(c1)CCC(=O)N2Cc1ccccc1	-100*
CCOc1ccc2nc(SCc3ccc4c(c3)OCO4)sc2c1	12
COc1ccc(NC(=O)Nc2ccc(-c3nc(-c4ccccc4)co3)cc2)c(OC)c1	-6
CCc1cnc(C)nc1N1CCN(Cc2ccc3c(c2)OCO3)C(=O)C1	-85*
CC(Cc1ccccn1)N(C)C(=O)c1cnc(C(C)(C)C)nc1 (centres undefined)	25
Cc1nc(-c2ccccc2)sc1CCNC(=O)C(=O)Nc1cccc([N+](=O)[O-])c1	325
Cc1ccc(CN2CCN(c3ncc(C)c(N(C)C)n3)CC2=O)cc1	-85*
COc1ccc(C(=O)N(C2CCCC2)C2(C(=O)NCc3ccccc3)CCN(C(C)=O)CC2)cc1	0
COc1cc(OC)c(NC(=O)c2nc(Nc3ccc(C)cc3)c3ccccc3n2)cc1Cl	35
Cc1nn(-c2cc(N3CCCC3)ncn2)c(C)c1CCC(=O)NC1CCCC1	-16
Cc1nn(Cc2nnc(SCc3c(F)cccc3Cl)n2C)c(C)c1Br	-24
CN(C)CCN1CCN(C)C2(CCN(C(=O)c3ccn[nH]3)CC2)C1=O	3
CCCCCCCCCCCCCCCCCCc1ccc(C(=O)/C=C/C(=O)O)cc1	7
O=C(CC(=O)c1ccccc1O)c1ccc(F)cc1	-109*
CNC(=O)c1ccc(-c2nc(CN3CCN(C(=O)Nc4ccc5c(c4)OCO5)CC3)c(C)o2)cc1	140
CN1C[C@H]2C3(CCN(CC4CCOCC4)CC3)CC[C@@]2(C(=O)N2CCCC2)C1	-36
CN(Cc1ccccc1)Cc1cc(C(=O)NC2CC(=O)Nc3ccccc32)no1 (centres undefined)	-30
COc1cccc(C(=O)NCCc2csc(-c3cccc(F)c3)n2)c1	-48
N#Cc1ccccc1-c1ccccc1C#N	60
Cc1cc(C)n(Cc2nc(-c3ccc(NC(=O)c4ccco4)cc3)oc2C)n1	45
Cc1nnsc1C(=O)N1CCC(c2n[nH]c(=O)n2Cc2ccccc2)CC1	-28
COc1ccc(C(=O)N2CCN(c3cccc(C(F)(F)F)c3)CC2)cc1OC	-79*
